Assay results taken from the supplement of paper PMC10849652.
Targets with a hit are over-represented here; the source holds about 7,900 in all. About 0.6% of all pairs of compound and target were hits.

Compound: CC[C@H](C)N1C=C(C2=C(C=C(C=C21)C3=CN=C(C=C3)N4CCNCC4)C(=O)NCC5=C(C=C(NC5=O)C)C)C
Assay: log2 fold change, soluble protein after heating vs DMSO (PISA); higher = thermal stabilisation; K562 cells, 10 uM, 30 min; active = over 0.2 and 3.5 SD of the protein, either way, in both replicates (recomputed)
Procedure, shortened: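 K562 cells at 2×10^6 cells/mL were given 10 μM compound for 30 min. Aliquots then went through 3 min of heating across 48°C-58°C, were pooled, and were extracted in PBS with 0.5% NP-40 at 4°C, and the supernatant after 21,000xg for 90 min was quantified by TMTpro 16plex LC-MS/MS with channel sums equalised. Thermal stability relative to control samples, from duplicates, is given as log2 fold change.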

Chain of UniProt Q9UG56 (Q9UG56 whole entry, looked up): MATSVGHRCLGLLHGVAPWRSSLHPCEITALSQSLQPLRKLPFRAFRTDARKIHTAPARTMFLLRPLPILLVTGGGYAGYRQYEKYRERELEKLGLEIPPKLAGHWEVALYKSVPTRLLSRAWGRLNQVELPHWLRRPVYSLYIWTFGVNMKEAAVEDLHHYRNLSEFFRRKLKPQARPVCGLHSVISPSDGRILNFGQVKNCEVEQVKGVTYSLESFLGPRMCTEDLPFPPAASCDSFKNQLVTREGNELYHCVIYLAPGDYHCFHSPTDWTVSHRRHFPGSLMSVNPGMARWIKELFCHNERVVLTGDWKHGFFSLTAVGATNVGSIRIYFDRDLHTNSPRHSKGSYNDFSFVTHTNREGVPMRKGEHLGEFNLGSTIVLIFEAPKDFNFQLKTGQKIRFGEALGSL
Chain of UniProt P53609 (P53609 whole entry, looked up): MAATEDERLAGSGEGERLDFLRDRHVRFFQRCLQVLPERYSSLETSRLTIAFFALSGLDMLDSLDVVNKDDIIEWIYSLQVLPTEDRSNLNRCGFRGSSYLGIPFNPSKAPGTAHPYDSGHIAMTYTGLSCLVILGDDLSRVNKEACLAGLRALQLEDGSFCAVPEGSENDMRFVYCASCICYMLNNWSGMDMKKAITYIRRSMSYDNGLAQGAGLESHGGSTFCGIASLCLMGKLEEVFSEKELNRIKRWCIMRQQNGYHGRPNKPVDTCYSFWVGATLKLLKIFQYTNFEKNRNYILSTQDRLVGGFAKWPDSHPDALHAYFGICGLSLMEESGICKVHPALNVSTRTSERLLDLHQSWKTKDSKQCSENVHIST
Chain of UniProt P14618 (P14618 whole entry, looked up): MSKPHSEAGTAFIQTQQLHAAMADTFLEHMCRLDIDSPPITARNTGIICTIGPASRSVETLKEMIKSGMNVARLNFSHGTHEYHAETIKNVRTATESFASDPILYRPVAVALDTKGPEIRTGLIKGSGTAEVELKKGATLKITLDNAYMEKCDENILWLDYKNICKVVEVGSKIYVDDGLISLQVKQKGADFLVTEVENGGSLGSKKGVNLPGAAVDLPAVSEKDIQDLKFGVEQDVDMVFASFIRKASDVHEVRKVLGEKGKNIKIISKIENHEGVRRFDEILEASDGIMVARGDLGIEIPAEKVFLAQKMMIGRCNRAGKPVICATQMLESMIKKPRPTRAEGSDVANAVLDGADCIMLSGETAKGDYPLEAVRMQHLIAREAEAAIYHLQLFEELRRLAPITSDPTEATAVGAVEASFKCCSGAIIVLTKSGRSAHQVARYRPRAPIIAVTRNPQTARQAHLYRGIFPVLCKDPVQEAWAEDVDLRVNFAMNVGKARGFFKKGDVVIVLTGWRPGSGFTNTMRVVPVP
Chain of UniProt O95453 (O95453 whole entry, looked up): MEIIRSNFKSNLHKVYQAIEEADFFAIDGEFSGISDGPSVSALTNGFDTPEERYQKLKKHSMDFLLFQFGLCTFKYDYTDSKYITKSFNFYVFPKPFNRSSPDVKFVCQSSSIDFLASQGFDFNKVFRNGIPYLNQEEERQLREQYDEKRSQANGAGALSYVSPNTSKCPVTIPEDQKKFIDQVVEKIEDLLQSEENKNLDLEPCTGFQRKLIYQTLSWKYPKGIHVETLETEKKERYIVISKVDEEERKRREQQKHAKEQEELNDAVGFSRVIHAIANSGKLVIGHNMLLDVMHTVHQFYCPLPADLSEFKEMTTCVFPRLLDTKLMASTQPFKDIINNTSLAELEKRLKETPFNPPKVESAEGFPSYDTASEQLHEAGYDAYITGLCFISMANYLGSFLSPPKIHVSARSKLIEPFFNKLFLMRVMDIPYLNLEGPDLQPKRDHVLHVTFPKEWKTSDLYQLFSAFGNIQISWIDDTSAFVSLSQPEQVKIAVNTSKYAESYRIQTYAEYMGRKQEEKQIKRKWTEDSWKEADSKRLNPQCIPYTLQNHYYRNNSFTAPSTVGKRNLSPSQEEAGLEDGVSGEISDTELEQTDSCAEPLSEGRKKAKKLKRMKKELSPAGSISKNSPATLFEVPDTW
Chain of UniProt P49642 (P49642 whole entry, looked up): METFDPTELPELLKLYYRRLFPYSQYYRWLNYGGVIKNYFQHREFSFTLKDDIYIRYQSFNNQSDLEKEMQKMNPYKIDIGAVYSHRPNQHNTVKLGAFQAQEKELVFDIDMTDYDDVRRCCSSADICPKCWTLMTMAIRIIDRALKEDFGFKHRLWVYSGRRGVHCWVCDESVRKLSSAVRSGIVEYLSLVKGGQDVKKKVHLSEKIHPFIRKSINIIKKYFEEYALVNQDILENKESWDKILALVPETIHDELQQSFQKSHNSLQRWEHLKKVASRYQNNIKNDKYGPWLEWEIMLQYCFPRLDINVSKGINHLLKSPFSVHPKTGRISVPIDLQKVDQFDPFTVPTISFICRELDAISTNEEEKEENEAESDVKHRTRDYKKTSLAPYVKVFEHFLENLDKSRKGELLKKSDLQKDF
Chain of UniProt Q9Y5Y5 (Q9Y5Y5 whole entry, looked up): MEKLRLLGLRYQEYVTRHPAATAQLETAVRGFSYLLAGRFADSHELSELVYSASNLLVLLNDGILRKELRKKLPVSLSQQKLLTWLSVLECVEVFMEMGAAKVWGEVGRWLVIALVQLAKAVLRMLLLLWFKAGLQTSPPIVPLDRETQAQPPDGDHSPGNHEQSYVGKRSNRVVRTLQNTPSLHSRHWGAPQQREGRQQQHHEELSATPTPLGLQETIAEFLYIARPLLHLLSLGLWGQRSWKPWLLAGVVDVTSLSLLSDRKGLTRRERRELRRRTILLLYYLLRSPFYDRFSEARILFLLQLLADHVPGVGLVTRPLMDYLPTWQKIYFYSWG
Chain of UniProt Q99541 (Q99541 whole entry, looked up): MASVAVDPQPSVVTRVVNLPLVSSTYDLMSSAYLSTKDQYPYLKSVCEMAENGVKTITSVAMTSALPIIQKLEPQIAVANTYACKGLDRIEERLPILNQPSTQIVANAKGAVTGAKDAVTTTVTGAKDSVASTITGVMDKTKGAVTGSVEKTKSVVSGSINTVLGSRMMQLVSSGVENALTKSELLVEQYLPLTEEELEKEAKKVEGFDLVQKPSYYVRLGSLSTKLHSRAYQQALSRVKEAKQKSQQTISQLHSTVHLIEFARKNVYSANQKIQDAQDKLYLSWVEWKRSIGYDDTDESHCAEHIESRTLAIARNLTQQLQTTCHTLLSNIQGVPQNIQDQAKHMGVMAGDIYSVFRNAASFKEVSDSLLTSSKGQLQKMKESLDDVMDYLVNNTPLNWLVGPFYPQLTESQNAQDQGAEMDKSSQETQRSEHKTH
Chain of UniProt Q9Y2Y1 (Q9Y2Y1 whole entry, looked up): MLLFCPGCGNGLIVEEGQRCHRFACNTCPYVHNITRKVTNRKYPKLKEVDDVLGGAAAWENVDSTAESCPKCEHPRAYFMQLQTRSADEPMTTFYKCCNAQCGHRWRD
Chain of UniProt Q15365 (Q15365 whole entry, looked up): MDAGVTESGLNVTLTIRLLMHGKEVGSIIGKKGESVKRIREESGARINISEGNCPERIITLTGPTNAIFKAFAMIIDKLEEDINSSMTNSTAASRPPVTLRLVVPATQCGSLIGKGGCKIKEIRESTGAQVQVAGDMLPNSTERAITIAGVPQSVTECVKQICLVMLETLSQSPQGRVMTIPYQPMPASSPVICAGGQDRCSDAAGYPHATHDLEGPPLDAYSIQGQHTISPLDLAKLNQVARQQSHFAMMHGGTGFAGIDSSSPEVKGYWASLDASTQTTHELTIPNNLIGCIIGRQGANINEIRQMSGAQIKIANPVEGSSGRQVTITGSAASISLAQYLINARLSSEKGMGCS
Chain of UniProt Q16822 (Q16822 whole entry, looked up): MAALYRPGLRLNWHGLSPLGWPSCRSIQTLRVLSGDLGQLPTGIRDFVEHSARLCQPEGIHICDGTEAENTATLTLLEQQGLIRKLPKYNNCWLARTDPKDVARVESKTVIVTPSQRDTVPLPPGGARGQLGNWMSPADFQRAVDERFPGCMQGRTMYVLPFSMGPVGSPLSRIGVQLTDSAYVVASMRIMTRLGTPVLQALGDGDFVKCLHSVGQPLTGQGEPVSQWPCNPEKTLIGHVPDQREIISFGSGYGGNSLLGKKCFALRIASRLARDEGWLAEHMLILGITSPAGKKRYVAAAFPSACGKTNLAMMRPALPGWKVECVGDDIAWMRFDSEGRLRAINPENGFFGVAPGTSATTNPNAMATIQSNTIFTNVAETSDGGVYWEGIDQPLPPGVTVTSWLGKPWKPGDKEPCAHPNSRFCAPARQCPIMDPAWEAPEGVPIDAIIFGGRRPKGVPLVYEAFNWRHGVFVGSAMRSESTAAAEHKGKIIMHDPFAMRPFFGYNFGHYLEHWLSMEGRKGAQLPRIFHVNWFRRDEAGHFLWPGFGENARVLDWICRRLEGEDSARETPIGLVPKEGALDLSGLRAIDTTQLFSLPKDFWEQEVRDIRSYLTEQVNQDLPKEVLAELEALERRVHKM
Chain of UniProt O75340 (O75340 whole entry, looked up): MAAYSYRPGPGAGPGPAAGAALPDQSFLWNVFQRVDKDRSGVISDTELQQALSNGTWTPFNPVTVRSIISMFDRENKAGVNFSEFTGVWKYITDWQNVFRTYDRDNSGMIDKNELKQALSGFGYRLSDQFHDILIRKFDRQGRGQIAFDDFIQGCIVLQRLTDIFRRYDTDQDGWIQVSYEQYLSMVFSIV
Chain of UniProt Q86T03 (Q86T03 whole entry, looked up): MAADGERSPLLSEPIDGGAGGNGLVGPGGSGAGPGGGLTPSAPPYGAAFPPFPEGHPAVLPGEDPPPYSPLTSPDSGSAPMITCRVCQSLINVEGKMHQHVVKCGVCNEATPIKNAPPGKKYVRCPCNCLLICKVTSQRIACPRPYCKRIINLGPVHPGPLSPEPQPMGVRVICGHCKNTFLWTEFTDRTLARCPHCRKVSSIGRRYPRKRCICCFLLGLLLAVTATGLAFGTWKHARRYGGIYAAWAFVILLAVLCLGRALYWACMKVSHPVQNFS
Chain of UniProt Q15004 (Q15004 whole entry, looked up): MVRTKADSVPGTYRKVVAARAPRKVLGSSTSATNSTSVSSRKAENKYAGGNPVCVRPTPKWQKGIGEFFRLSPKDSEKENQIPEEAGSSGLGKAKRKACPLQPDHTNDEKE

log2 fold change, inactive:
PYGB (UniProt P11216) 0.036
PLCB3 (UniProt Q01970) 0.044
POLR2M (UniProt P0CAP2) 0.013
PEX16 isoform 2 (UniProt Q9Y5Y5) -0.013
PTPA (UniProt A6PVN8) -0.03
PARN (UniProt O95453) 0.059
PKM (UniProt P14618) -0.035
PRIM1 (UniProt P49642) 0.093
PCK2 (UniProt Q16822) 0.033
POLR2G (UniProt P62487) -0.075
PTDSS1 (UniProt P48651) -0.069
PHKA2 (UniProt P46019) -0.174
PISD (UniProt Q9UG56) -0.017
PIP4P1 isoform 2 (UniProt Q86T03) -0.003
PGGT1B (UniProt P53609) 0.004
PCLAF (UniProt Q15004) -0.046
POLR3K (UniProt Q9Y2Y1) -0.018
POLR2K (UniProt P53803) -0.05
PCBP1 (UniProt Q15365) 0.04
PCNT (UniProt O95613) -0.147
PTGR2 (UniProt Q8N8N7) 0.154
PLIN2 (UniProt Q99541) -0.102
PDCD6 (UniProt O75340) -0.006
